A short description of assay [1]: AP1 Signaling Pathway (AID 357; active means well fitted curve in either direction with a large enough effect, not every such curve was filed as active; further: on the % scale 0 is the no-effect control and ±100 the full control effect). The note with it: ME-180 (cervical carcinoma) AP-1-bla reporter, EGF-induced, beta-lactamase ratio, 5 h; at 17.2 µM (top of the series) unless noted. The method, boiled down: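 Read-out was the 460nm/530nm emission ratio (excitation 405nm) after CCF4 loading for 2.5 hours at room temperature. Cells carried an AP-1-driven beta-lactamase reporter, were stimulated with EC50 EGF plus compound for 5 hours, and AC50 values came from titrations.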

For assay [2], the target named is Cytochrome P450 1A2 (Homo sapiens) (UniProt P05177). The assay is described as follows: p450-cyp1a2 (AID 410; calls by dose curve; further: potency means the concentration at half of the fitted maximal effect). The method, boiled down:
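O-Demethylation of luciferin 6' methyl ether by human CYP1A2 is monitored as luciferase luminescence. Substrate sits at Km (100uM); enzyme is 20nM. Values are scaled to 57 uM furafylline as maximal inhibition.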

Assay [3] is described as follows: NFAT Signaling Pathway (AID 444; active means well fitted curve in either direction with a large enough effect, not every such curve was filed as active;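 further: carbachol stimulus at about its EC50 of 1 µM final; on the % scale 0 is the no-effect control and ±100 the full control effect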). The note with it: Jurkat NFAT-bla M1, carbachol, beta-lactamase ratio, 5 h; at 17.2 µM (top of the series) unless noted. An outline of the steps: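 Jurkat cells carrying an NFAT-driven β-lactamase reporter and co-transfected muscarinic M1 receptor were treated with compound plus carbachol (1 uM final, an EC50 level) for 5 h at 37 °C. CCF4 loading followed for 1 h at RT; 460/530 nm ratio gave %activity.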

Assay [4] has as its target Glucocorticoid receptor (Homo sapiens) (UniProt P04150). The assay is described as follows: GR-GFP Redistribution (AID 450;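 active means compounds whose dose series gives a full or clear partial fitted curve of increased nuclear translocation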; further: potency means the concentration at half of the fitted maximal effect). The note with it: U2OS GR-GFP nuclear translocation, laser cytometry, 2 h.
Assay [5] has the same target. Description: GR-EFC Redistribution (AID 451; calls by dose curve; further: potency means the concentration at half of the fitted maximal effect). The note with it: CHO-K1 GR-EFC translocation, beta-gal luminescence, 2 h. An outline of the steps: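 CHO-K1 cells stably expressing nuclear-localized β-gal enzyme acceptor and GR fused C-terminally to the enzyme donor fragment; ligand-driven nuclear translocation restores β-gal by complementation. Compounds titrated up to 46 uM final, 2 h at 37 °C; luminescence read.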

Assay [6] addresses Mitogen-activated protein kinase 10 (Mus musculus) (UniProt Q61831). The assay is described as follows: JNK3 AlphaScreen Assay (AID 530; active means well fitted curve in either direction with a large enough effect, not every such curve was filed as active;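 further: kinase came from lysate of stimulated human HepG2 cells; signal reports phosphorylation of biotinylated GST-cJun 1-79 at Ser73 with 10 µM ATP; on the % scale 0 is the no-effect control and ±100 the full control effect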). The method, boiled down: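 Phosphorylation of biotinylated GST-cJun(1-79) at Ser73 is measured by AlphaScreen proximity luminescence. Enzyme is JNK3 in HepG2 lysates activated with interleukin-1beta and tumor necrosis factor alpha; ATP is 10 uM final.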
(In general: In Alpha technology, singlet oxygen from a donor bead excites a nearby acceptor bead.)

In assay [7] the target is 3',5'-cyclic-AMP phosphodiesterase 4B (Homo sapiens) (UniProt Q07343). The assay is described as follows: qHTS Assay for Inhibitors of PDE-IV (AID 607; active means well fitted activation curve with a large enough effect in the main read-out, with a control signal flat, not every such curve was filed as active; further: % of control where 0% means no effect). An outline of the steps: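 Cell-based read-out of cAMP via a modified cyclic nucleotide-gated channel and membrane potential dye (535/590 nm) in HEK293 cells expressing PDE4 endogenously. Compounds tested up to 22.9 uM final; 100 uM RO 20-1724 reference.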
Chain of 3',5'-cyclic-AMP phosphodiesterase 4B (Homo sapiens) (Q07343 whole entry, looked up): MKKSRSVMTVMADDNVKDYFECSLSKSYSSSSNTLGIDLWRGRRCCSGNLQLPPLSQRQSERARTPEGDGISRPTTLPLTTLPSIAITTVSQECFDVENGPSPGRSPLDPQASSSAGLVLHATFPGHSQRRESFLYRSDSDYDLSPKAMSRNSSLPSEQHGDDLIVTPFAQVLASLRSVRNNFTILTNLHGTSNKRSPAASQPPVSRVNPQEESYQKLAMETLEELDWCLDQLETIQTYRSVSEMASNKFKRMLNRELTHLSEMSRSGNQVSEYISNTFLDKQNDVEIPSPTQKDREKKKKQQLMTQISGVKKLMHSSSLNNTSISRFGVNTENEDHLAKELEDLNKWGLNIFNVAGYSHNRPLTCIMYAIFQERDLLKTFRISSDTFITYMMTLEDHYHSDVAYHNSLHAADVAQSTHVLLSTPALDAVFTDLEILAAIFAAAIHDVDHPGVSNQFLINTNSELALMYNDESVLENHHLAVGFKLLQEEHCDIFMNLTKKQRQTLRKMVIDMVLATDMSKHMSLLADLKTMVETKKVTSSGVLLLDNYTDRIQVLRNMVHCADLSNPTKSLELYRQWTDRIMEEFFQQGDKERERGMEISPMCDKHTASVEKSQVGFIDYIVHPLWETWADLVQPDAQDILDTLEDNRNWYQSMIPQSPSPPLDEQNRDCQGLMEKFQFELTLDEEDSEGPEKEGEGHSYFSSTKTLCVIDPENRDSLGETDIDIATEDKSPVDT
(In general: In qHTS, concentration-response curves come from the screen itself.)

The target of assay [8] is Guanine nucleotide-binding protein G(i) subunit alpha-1 (Homo sapiens) (UniProt P63096). Description: qHTS Assay for Inhibitors of RGS12 GoLoco Motif Activity (Green Fluorophore) (AID 879).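 Further: 0% = labeled peptide with Gαi1 and full inhibition = labeled peptide alone without protein; negative values mean loss of peptide binding seen as reduced polarization.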 The method, boiled down:
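A drop in FITC polarization marked displacement of the FITC-tagged RGS12 GoLoco peptide (10 nM) from Gαi1 (50 nM). Compounds were incubated 10 min at room temperature in Tris pH 7.5 buffer containing 150 mM NaCl, 0.1 mM GDP and 0.05% NP40; unlabeled peptide titration served as control.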

Assay [9] addresses Cytochrome P450 3A4 (Homo sapiens) (UniProt P08684). Description: qHTS Assay for Inhibitors and Substrates of Cytochrome P450 3A4 (AID 884). Further: potency means the concentration at half of the fitted maximal effect; nearly all actives have a fitted effect of over 50% in size. The method, boiled down: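 Luminescent readout of luciferin produced by CYP3A4 (20 nM) dealkylation of Luciferin-PPXE, 25 uM (its KM). NADPH-driven reaction ran 60 min at RT after 10 min compound preincubation; data scaled to 57 uM ketoconazole as 100% inhibition.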

The target is the same in assay [10]. Description: qHTS Assay for Activators of Cytochrome P450 3A4 (AID 885). Further: nearly all actives have a fitted effect of over 65% in size. The method, boiled down: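 Luminescent readout of luciferin formed from 25 uM Luciferin-PPXE (KM level) by 20 nM CYP3A4 in 200 mM KPO4, with 60 min NADPH-driven reaction at room temperature after 10 min compound exposure. Ketoconazole (57 uM) defined 100% inhibition.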
Assay [11] can be described thus: qHTS Assay for Identification of Small Molecule Antagonists for Thrombopoietin (TPO) Signaling Pathway (AID 918). Further: potency means the concentration at half of the fitted maximal effect; nearly all actives have a fitted effect of over 60% in size. The note with it: TPO-dependent cell signaling reporter, antagonist mode. The method, boiled down:
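Inhibitors of TPO signaling are sought by stimulating IL-3-starved murine Ba/F3 cells (human TPO receptor, Glycoprotein IIb-driven luciferase) with TPO at its EC50 of 26 pM alongside compound. After 24 hrs at 37 C, reporter luminescence is measured.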

Assay [12] deals with Muscarinic acetylcholine receptor M1 (Rattus norvegicus) (UniProt P08482). The assay is described as follows: qHTS Assay for Antagonists of Acetylcholine Muscarinic M1 Receptor: Kinetic Measurement of Intracellular Calcium Response (AID 943).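 Further: Fluo-4 calcium signal as peak divided by basal fluorescence over 4 min; nearly all actives have a fitted effect of over 75% in size.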 The method, boiled down:
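Antagonism is measured as inhibition of the carbachol-evoked calcium rise in CHO cells transfected with rat M1. Cells are dye-loaded, exposed to compound for 10 min, then stimulated with 100 nM carbachol (EC80).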

For assay [13] the target is unchanged. The assay is described as follows: qHTS Assay for Antagonists of Acetylcholine Muscarinic M1 Receptor: Measurement of IP-One Response (AID 944). Further: nearly all actives have a fitted effect of over 75% in size. An outline of the steps: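 Antagonist mode with rat M1 receptor transfected into CHO cells. Compound is added first for 10 min, carbachol at its EC80 follows for 30 min, and lysis reagents then allow TR-FRET detection of accumulated IP1.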

For assay [14], the target named is Pyruvate kinase (Leishmania mexicana) (UniProt Q27686). Description: qHTS Validation Assay for Inhibitors of Leishmania Mexicana Pyruvate Kinase (AID 945).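 Further: 0% = DMSO only neutral control wells.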 The method, boiled down: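 The enzyme is a highly purified E451W mutant of LmPYK used at 0.2 nM. It converts 0.5 mM PEP and 0.1 mM ADP over 1 h at room temperature; product ATP is quantified by luciferase luminescence relative to DMSO controls.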
Chain of Pyruvate kinase (Leishmania mexicana) (Q27686 2-499 E452W): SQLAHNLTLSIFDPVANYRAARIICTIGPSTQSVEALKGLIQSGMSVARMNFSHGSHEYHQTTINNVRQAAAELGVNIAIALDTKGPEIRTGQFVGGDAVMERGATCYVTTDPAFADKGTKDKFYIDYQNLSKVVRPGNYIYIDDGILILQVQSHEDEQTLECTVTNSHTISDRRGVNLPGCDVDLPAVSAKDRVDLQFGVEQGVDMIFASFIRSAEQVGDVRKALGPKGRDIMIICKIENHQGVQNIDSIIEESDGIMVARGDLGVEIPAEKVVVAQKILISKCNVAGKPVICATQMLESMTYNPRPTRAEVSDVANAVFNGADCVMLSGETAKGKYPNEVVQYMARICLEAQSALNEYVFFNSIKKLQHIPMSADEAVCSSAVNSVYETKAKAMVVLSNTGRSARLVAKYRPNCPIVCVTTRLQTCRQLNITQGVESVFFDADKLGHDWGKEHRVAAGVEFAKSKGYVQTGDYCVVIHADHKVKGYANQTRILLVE

Assay [15] has as its target Pyruvate kinase PKM (Homo sapiens) (UniProt P14618). Description: qHTS Assay for Activators of Human Muscle Pyruvate Kinase (AID 954; active means well fitted curve in the direction sought with a large enough effect, not every such curve was filed as active;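 further: 0% = uninhibited enzyme and -100% = no enzyme or full thiadiazolimine inhibition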). The method, boiled down:
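ATP production by PKM2 detected via luciferase luminescence after 1 h room-temperature reaction (0.1 nM enzyme, PEP at Km 0.5 mM, ADP 0.1 mM, pH 7.2 imidazole buffer). Inhibition scaled to no-enzyme control; activation referenced to 0.3 nM enzyme wells.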

For assay [16], the target named is Alpha-galactosidase (Coffea arabica) (UniProt Q42656). The assay is described as follows: Counterscreen for Glucocerebrosidase Inhibitors: qHTS Assay for Coffee Bean alpha-Galactosidase at pH 4.5 (AID 957).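 Further: plate controls were enzyme alone for no effect and no enzyme for full effect.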 The method, boiled down:
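Enzyme is added first (2 nM final), then compounds titrated from 0.7 nM to 77 uM, then 80 uM 4-methylumbelliferyl alpha-D-galactopyranoside; after 20 min at room temperature a pH 10 NaOH/glycine stop precedes fluorescence reading at 365/440 nm.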

Assay [17] has as its target Alpha-galactosidase A (Homo sapiens) (UniProt P06280). Description: Counterscreen for Glucocerebrosidase Inhibitors: qHTS Assay for Human alpha-Galactosidase at pH 4.5 (AID 992). Further: 0% is about no effect. An outline of the steps: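 Fluorogenic 1536-well qHTS at pH 4.5 (citrate, Tween-20): 2 nM enzyme, 80 uM 4-MU-alpha-galactoside, 20 min room temperature, NaOH/glycine stop. Titration 0.7 nM to 77 uM, data normalized to no-enzyme and full-activity controls, Hill-fitted AC50.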
In general terms: Counterscreens check selectivity or assay interference.

The target in assay [18] is alpha-glucosidase (Oryza sativa, rice) (UniProt Q653V4). Description: Counterscreen for Glucocerebrosidase Inhibitors: qHTS Assay for Rice alpha-Glucosidase at pH 5.0 (AID 997).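 Further: 0% = full activity with enzyme and -100% = basal without enzyme.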 The method, boiled down: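 Endpoint fluorogenic assay at pH 5.0: compounds (0.7 nM to 77 uM) titrated against 4 nM rice enzyme and 400 uM 4-MU-alpha-glucoside for 20 min at room temperature; NaOH/glycine stop, read ex 365/em 440 nm, Hill-fitted AC50.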

For assay [19], the target named is Alpha-galactosidase (Coffea arabica) (UniProt Q42656). Description: Counterscreen for Glucocerebrosidase Inhibitors: qHTS Assay for Coffee Bean alpha-Galactosidase at pH 5.9 (AID 998).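 Further: plate controls were uninhibited enzyme for no effect and no-enzyme basal signal for full effect.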 The method, boiled down: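 In 50 mM citric acid pH 5.9 with 0.005% Tween-20, coffee bean enzyme hydrolyses 80 uM 4-MU alpha-D-galactopyranoside over 20 min at RT. Activity is normalized to controls; AC50 comes from Hill-modelled concentration-response data.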
Chain of Alpha-galactosidase (Coffea arabica) (Q42656 whole entry, looked up): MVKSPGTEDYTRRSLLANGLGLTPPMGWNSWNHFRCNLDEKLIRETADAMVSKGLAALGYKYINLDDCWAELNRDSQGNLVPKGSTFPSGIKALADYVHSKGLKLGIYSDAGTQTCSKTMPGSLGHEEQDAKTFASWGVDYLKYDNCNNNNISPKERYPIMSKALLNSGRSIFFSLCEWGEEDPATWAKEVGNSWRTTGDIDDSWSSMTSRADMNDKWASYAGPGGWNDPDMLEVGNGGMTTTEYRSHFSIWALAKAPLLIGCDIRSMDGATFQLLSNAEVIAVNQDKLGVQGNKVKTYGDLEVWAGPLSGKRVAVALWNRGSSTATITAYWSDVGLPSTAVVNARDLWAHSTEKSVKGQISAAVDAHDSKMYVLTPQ

Assay [20] addresses Cytochrome P450 2C9 (Homo sapiens) (UniProt P11712). The assay is described as follows: qHTS Assay for Inhibitors and Substrates of Cytochrome P450 2C9 (AID 883). Further: on the % scale 0 is the no-effect control and ±100 the full control effect; nearly all actives have a fitted effect of over 60% in size. The method, boiled down: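 Human CYP2C9 (10nM) hydroxylated Luciferin-H (100uM, at its KM) to luciferin in 25mM KPO4. Compound was preincubated 10 min at 37C, then NADPH regeneration started a 60 min reaction at 37C. Luminescence was read after detection reagent, normalized to 57uM sulphaphenazole.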

In assay [21] the target is Cytochrome P450 2D6 (Homo sapiens) (UniProt P10635). Description: qHTS Assay for Inhibitors and Substrates of Cytochrome P450 2D6 (AID 891).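 Further: luciferin methyl ether substrate demethylated by CYP2D6 with NADPH regeneration; on the % scale 0 is the no-effect control and ±100 the full control effect; nearly all actives have a fitted effect of over 60% in size.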 The method, boiled down: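 Luminescent read-out of luciferin formed by 5 nM human CYP2D6 demethylating 30 uM Luciferin-ME EGE (Km level) over 60 min at room temperature after NADPH regeneration addition. Data normalized to full inhibition by 1.43 uM quinidine.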

For assay [22], the target named is Cytochrome P450 2C19 (Homo sapiens) (UniProt P33261). Description: qHTS Assay for Inhibitors and Substrates of Cytochrome P450 2C19 (AID 899). Further: on the % scale 0 is the no-effect control and ±100 the full control effect; nearly all actives have a fitted effect of over 60% in size. The method, boiled down: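 Human CYP2C19 (5nM) with Luciferin-H EGE at 10uM (its KM) in 50mM KPO4 was preincubated with compound for 10 min at 37C. NADPH regeneration started a 60 min 37C reaction. Luciferin was read by luminescence, normalized to 57uM ketoconazole.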

A short description of assay [23]: Stat Signaling Pathway (AID 446; active means well fitted curve in either direction with a large enough effect, not every such curve was filed as active;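 further: ME-180 cervical cancer cells given 40 pM IL-6 alongside compound; SIE-controlled beta-lactamase reporter measured as 460/530 nm FRET emission ratio; on the % scale 0 is the no-effect control and ±100 the full control effect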). The method, boiled down: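 FRET read-out (405 nm excitation, 460/530 nm emission) of a beta-lactamase reporter under a STAT-inducible element in ME-180 cervical carcinoma cells. Cells with compound receive 40 pM IL-6 for 5 h. Values are normalised to AC90 stimulation and AC90 JAK-inhibitor controls.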
Assay [24] has as its target Pyruvate kinase PKM (Homo sapiens) (UniProt P14618). The assay is described as follows: qHTS Assay for Inhibitors of Human Muscle Pyruvate Kinase (AID 958). An outline of the steps: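 Luminescence from a luciferase ATP-detection/stop reagent reported PKM2 activity. Reactions contained 0.1 nM purified human enzyme, 0.5 mM PEP, 0.1 mM ADP and 7 mM MgCl2 at pH 7.2, run 1 h at RT.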

Values without a mark were called inactive. Records with an inconclusive call do not appear. Activity calls are given as the source filed them. Unless noted, the call rests on the fitted dose curve; in most records, active means well fitted curve in the direction sought with a large enough effect; inconclusive means small, poorly fitted or top-dose-only effect, or another doubt; inactive means no such curve, though single readings can be large; an effect the other way counts as inactive or inconclusive.

Chain of Muscarinic acetylcholine receptor M1 (Rattus norvegicus) (P08482 whole entry, looked up): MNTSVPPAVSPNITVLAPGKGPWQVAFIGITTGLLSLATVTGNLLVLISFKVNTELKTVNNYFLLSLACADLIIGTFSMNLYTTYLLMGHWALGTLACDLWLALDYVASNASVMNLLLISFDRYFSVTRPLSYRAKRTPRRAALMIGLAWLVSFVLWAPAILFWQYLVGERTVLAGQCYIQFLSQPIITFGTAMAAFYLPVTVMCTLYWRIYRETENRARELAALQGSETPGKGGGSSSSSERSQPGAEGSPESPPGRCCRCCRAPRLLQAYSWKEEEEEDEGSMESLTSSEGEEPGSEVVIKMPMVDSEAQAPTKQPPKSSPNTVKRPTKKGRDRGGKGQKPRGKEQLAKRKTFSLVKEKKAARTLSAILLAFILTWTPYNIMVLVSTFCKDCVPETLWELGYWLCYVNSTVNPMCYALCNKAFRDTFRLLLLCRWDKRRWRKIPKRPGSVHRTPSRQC
Chain of Glucocorticoid receptor (Homo sapiens) (P04150 whole entry, looked up, the tested form may be a part): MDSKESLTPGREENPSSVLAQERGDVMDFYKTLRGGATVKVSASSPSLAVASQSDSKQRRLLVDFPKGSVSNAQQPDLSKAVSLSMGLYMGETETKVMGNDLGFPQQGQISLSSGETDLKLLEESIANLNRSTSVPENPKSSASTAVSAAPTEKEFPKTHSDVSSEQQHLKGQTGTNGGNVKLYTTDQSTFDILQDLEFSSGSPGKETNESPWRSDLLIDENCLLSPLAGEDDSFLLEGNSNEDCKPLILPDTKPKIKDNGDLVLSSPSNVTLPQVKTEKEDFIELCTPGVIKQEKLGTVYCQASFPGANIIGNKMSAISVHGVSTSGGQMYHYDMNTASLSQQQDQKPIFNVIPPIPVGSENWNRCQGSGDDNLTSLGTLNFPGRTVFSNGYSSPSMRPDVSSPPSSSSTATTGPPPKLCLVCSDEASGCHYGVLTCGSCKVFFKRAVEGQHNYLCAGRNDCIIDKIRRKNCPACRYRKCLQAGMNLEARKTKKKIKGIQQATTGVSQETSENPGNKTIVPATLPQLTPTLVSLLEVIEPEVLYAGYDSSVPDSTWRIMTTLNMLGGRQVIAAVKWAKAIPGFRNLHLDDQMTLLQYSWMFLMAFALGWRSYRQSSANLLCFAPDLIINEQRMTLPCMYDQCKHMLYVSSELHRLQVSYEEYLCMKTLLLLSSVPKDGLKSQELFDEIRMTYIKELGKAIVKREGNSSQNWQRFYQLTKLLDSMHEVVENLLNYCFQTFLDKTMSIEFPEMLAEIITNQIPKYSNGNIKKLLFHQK
Chain of Cytochrome P450 3A4 (Homo sapiens) (P08684 whole entry, looked up): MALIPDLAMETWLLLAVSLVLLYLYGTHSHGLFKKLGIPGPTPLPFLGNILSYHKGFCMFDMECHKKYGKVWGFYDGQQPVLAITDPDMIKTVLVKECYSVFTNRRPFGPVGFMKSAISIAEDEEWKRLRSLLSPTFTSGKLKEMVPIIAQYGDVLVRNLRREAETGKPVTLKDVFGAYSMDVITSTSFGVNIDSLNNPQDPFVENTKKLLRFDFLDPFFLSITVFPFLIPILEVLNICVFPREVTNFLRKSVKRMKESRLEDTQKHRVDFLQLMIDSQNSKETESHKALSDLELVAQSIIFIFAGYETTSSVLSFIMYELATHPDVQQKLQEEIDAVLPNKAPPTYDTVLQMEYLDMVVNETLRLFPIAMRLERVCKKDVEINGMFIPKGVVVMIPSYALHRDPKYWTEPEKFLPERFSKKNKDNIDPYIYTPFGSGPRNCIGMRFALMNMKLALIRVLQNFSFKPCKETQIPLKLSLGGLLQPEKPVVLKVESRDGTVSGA
Chain of Cytochrome P450 1A2 (Homo sapiens) (P05177 whole entry, looked up): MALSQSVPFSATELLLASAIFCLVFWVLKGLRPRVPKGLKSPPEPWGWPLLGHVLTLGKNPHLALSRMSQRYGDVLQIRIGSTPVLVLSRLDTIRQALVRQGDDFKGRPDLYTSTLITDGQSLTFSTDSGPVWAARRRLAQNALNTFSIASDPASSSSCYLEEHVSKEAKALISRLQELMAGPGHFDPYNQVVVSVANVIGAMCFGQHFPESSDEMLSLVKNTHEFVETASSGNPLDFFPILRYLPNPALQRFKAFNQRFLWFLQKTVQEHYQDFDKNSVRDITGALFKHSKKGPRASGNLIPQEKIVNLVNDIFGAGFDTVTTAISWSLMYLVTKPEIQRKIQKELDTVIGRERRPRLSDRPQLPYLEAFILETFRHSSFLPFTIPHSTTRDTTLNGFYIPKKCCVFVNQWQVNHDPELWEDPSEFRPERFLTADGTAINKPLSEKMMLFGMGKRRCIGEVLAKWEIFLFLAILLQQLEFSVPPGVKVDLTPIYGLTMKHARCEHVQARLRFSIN
Chain of Alpha-galactosidase A (Homo sapiens) (P06280 whole entry, looked up): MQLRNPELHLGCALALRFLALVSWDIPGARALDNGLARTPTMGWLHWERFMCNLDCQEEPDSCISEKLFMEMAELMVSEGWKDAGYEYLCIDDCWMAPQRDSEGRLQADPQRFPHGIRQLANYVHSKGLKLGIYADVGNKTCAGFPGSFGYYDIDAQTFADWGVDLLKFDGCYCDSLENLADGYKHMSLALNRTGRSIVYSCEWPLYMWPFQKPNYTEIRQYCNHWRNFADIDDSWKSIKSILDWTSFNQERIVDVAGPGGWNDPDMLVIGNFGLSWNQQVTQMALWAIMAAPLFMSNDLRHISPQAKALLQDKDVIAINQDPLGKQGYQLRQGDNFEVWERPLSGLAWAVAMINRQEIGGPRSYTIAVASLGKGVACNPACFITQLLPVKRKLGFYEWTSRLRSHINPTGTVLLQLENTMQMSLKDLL
Chain of Pyruvate kinase PKM (Homo sapiens) (P14618 whole entry, looked up): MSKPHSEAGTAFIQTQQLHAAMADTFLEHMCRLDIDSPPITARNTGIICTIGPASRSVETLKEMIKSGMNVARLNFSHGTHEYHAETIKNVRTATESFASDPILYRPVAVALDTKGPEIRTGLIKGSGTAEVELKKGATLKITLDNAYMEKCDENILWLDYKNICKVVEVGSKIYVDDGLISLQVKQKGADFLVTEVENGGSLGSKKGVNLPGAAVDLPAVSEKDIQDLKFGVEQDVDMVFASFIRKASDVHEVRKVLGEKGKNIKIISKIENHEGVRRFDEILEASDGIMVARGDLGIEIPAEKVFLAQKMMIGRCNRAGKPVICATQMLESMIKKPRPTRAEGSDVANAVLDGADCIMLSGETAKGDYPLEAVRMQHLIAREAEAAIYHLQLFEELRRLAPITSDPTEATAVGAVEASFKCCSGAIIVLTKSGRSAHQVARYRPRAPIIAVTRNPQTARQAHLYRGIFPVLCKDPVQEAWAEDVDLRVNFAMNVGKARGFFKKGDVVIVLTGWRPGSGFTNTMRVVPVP

As for `C/C=C(\C)C(=O)O[C@@H]1C(C)=C2[C@H]([C@@H]1OC(=O)CCCCCCC)[C@@](C)(OC(C)=O)C[C@@H](OC(=O)CCC)[C@@]1(O)[C@H]2OC(=O)[C@]1(C)O`, the activity change, negative = inhibition was 19.3% [at 38 µM] in assay [1] and -79.7% [activator] [at 38 µM] (active) in [3]. Besides, the Potency in [2] was 39.8 µM (active); in assay [4], greater than 46 µM; in [5], greater than 46 µM; in assay [9], 3.98 µM (active); in [11], 0.0501 µM (active). Further, the compound was called inactive in assay [6], in [7], in [15], in [16], in assay [17] and in [18]. In addition, in assay [19], the result was inactive. The Potency result in assay [8], in assay [10], in assay [12], in [13] and in [14] was “inactive” in each case.
Regarding `C=C(C)[C@@H]1CN[C@H](C(=O)O)[C@H]1CC(=O)O`, the activity change, negative = inhibition in [1] is 8.5% [at 38 µM]; in assay [3], 0.349% [at 38 µM]. For the same compound, the Potency entry in assay [2], in [20], in [21] and in assay [22] was “inactive” throughout. The Potency in [5] is greater than 46 µM. The outcome in assay [7] was inactive.
On to `C=CCN1CCc2cccc3c2[C@@H]1Cc1ccc(O)c(O)c1-3`, for which the activity change, negative = inhibition in assay [1] is -21.9% [at 38 µM]. Moreover, the Potency in assay [2] is 3.16 µM (active); in [11] it was 10 µM (active). Also, the outcome in assay [23], in assay [7], in [16], in assay [17], in assay [18] and in assay [19] was inactive. Further, the Potency entry in assay [10], in [12], in [14] and in assay [24] was “inactive” in each case.
